Laboratory results: PubChem BioAssay AID1159580 (chemical genetic matrix, 2015)
Hit rate of the full screen: of about 5,500 compounds, about 2,000 (36%) were called active. Roughly 18% stayed inconclusive and do not appear here. No stated cut-off is given here; in the data, active means normalized growth mostly below about 0.91 (no sharp cut-off); inconclusive means no clear call, values can overlap the other calls; inactive means mostly above about 0.92. The list shows a part of the results.

Test: chemical genetic growth profiling, strain panel (AID 1159580);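 further: tested at 20 µM; growth read once vehicle control cultures reached saturation at 30 °C; 1 = growth at the plate median or of vehicle wells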
Details: growth OD

Measured: normalized growth

CC(=O)Oc1c(C)cccc1C(=O)O
inactive: S. cerevisiae deletion strains, locus YJR043C, strain POL32, stronger effect = lower value 1 | S. cerevisiae deletion strains, locus YJR075W, strain HOC1, stronger effect = lower value 1.01 | S. cerevisiae deletion strains, locus YKL009W, strain mrt4, stronger effect = lower value 0.975 | S. cerevisiae deletion strains, locus YKL068W, stronger effect = lower value 0.995 | S. cerevisiae deletion strains, locus YKL085W, strain MDH1 (second series), stronger effect = lower value 1 | S. cerevisiae deletion strains, locus YKL085W, strain MDH1, stronger effect = lower value 1 | S. cerevisiae deletion strains, locus YKL160W, strain elf1, stronger effect = lower value 0.994 | S. cerevisiae deletion strains, locus YKL190W, strain CNB1, stronger effect = lower value 1.01 | S. cerevisiae deletion strains, locus YKR001C, strain vps1, stronger effect = lower value 1.02 | S. cerevisiae deletion strains, locus YKR026C, strain gcn3, stronger effect = lower value 0.986 | S. cerevisiae deletion strains, locus YKR091W, strain srl3, stronger effect = lower value 1.02 | S. cerevisiae deletion strains, locus YLL001W, strain dnm1, stronger effect = lower value 0.986 | S. cerevisiae deletion strains, locus YLL026W, stronger effect = lower value 1.01 | S. cerevisiae deletion strains, locus YLL041C, strain sdh2, stronger effect = lower value 0.991 | S. cerevisiae deletion strains, locus YLR027C, strain aat2, stronger effect = lower value 0.989 | S. cerevisiae deletion strains, locus YLR039C, strain RIC1, stronger effect = lower value 1 | S. cerevisiae deletion strains, locus YLR058C, strain SHM2, stronger effect = lower value 1.01 | S. cerevisiae deletion strains, locus YLR102C, strain apc9, stronger effect = lower value 1.01 | S. cerevisiae deletion strains, locus YLR221C, strain rsa3, stronger effect = lower value 1.02 | S. cerevisiae deletion strains, locus YLR258W, strain gsy2, stronger effect = lower value 0.999 | S. cerevisiae deletion strains, locus YLR262C, strain YPT6 (second series), stronger effect = lower value 1.03 | S. cerevisiae deletion strains, locus YLR262C, strain YPT6, stronger effect = lower value 1.05 | S. cerevisiae deletion strains, locus YLR268W, strain sec22, stronger effect = lower value 1.01 | S. cerevisiae deletion strains, locus YLR320W, strain mms22, stronger effect = lower value 1.03 | S. cerevisiae deletion strains, locus YLR330W, strain CHS5, stronger effect = lower value 1 | S. cerevisiae deletion strains, locus YLR342W, strain FKS1 (second series), stronger effect = lower value 1.02 | S. cerevisiae deletion strains, locus YLR342W, strain FKS1, stronger effect = lower value 1 | S. cerevisiae deletion strains, locus YLR357W, strain rsc2, stronger effect = lower value 1.04 | S. cerevisiae deletion strains, locus YLR370C, strain arc18, stronger effect = lower value 0.992 | S. cerevisiae deletion strains, locus YLR371W, strain rom2, stronger effect = lower value 1.01 | S. cerevisiae deletion strains, locus YLR384C, strain iki3, stronger effect = lower value 1.01 | S. cerevisiae deletion strains, locus YLR418C, strain cdc73, stronger effect = lower value 1.03 | S. cerevisiae deletion strains, locus YML016C, strain PPZ1, stronger effect = lower value 1.02 | S. cerevisiae deletion strains, locus YML032C, strain rad52, stronger effect = lower value 1.02 | S. cerevisiae deletion strains, locus YML120C, strain ndi1, stronger effect = lower value 1.02 | S. cerevisiae deletion strains, locus YML124C, strain tub3, stronger effect = lower value 1.01 | S. cerevisiae deletion strains, locus YMR058W, strain fet3, stronger effect = lower value 1.02 | S. cerevisiae deletion strains, locus YMR078C, strain ctf18, stronger effect = lower value 1.02 | S. cerevisiae deletion strains, locus YMR125W, strain sto1, stronger effect = lower value 1 | S. cerevisiae deletion strains, locus YMR129W, stronger effect = lower value 1.02 | S. cerevisiae deletion strains, locus YMR205C, strain PFK2, stronger effect = lower value 0.986 | S. cerevisiae deletion strains, locus YMR223W, strain ubp8, stronger effect = lower value 1.01 | S. cerevisiae deletion strains, locus YMR231W, strain pep5, stronger effect = lower value 1.01 | S. cerevisiae deletion strains, locus YMR263W, strain SAP30, stronger effect = lower value 1.01 | S. cerevisiae deletion strains, locus YMR307W, strain GAS1, stronger effect = lower value 1.05 | S. cerevisiae deletion strains, locus YNL067W, strain RPL9B, stronger effect = lower value 1.01 | S. cerevisiae deletion strains, locus YNL071W, strain lat1, stronger effect = lower value 1.02 | S. cerevisiae deletion strains, locus YNL128W, strain TEP1, stronger effect = lower value 1.01 | S. cerevisiae deletion strains, locus YNL153C, strain GIM3, stronger effect = lower value 1.01 | S. cerevisiae deletion strains, locus YNL209W, strain ssb2, stronger effect = lower value 1.01 | S. cerevisiae deletion strains, locus YNL233W, strain BNI4, stronger effect = lower value 1.01 | S. cerevisiae deletion strains, locus YNL248C, strain rpa49, stronger effect = lower value 1.01 | S. cerevisiae deletion strains, locus YNL250W, strain rad50, stronger effect = lower value 1.02 | S. cerevisiae deletion strains, locus YNL271C, strain bni1, stronger effect = lower value 1.01 | S. cerevisiae deletion strains, locus YNL298W, strain CLA4, stronger effect = lower value 0.987 | S. cerevisiae deletion strains, locus YNL307C, strain MCK1, stronger effect = lower value 1.02 | S. cerevisiae deletion strains, locus YNL322C, strain KRE1 (second series), stronger effect = lower value 1.01 | S. cerevisiae deletion strains, locus YNL322C, strain KRE1, stronger effect = lower value 1.01 | S. cerevisiae deletion strains, locus YNR049C, strain mso1, stronger effect = lower value 0.978 | S. cerevisiae deletion strains, locus YNR052C, strain pop2, stronger effect = lower value 1.01 | S. cerevisiae deletion strains, locus YOL006C, strain TOP1, stronger effect = lower value 1.02 | S. cerevisiae deletion strains, locus YOL012C, strain htz1 1.54 | S. cerevisiae deletion strains, locus YOL147C, strain pex11, stronger effect = lower value 1.01 | S. cerevisiae deletion strains, locus YOR001W, strain rrp6, stronger effect = lower value 1.01 | S. cerevisiae deletion strains, locus YOR061W, strain CKA2, stronger effect = lower value 1 | S. cerevisiae deletion strains, locus YOR069W, strain VPS5, stronger effect = lower value 1.01 | S. cerevisiae deletion strains, locus YOR070C, strain gyp1, stronger effect = lower value 0.99 | S. cerevisiae deletion strains, locus YOR080W, strain dia2, stronger effect = lower value 0.999 | S. cerevisiae deletion strains, locus YOR083W, strain WHI5, stronger effect = lower value 1.01 | S. cerevisiae deletion strains, locus YOR106W, strain vam3, stronger effect = lower value 1.01 | S. cerevisiae deletion strains, locus YOR136W, strain idh2, stronger effect = lower value 1.02 | S. cerevisiae deletion strains, locus YOR144C, strain elg1, stronger effect = lower value 1.02 | S. cerevisiae deletion strains, locus YOR184W, strain ser1, stronger effect = lower value 1.01 | S. cerevisiae deletion strains, locus YOR265W, strain rbl2, stronger effect = lower value 0.993 | S. cerevisiae deletion strains, locus YOR270C, strain vph1, stronger effect = lower value 1.06 | S. cerevisiae deletion strains, locus YOR290C, strain snf2, stronger effect = lower value 0.99 | S. cerevisiae deletion strains, locus YOR316C, strain cot1, stronger effect = lower value 1.02 | S. cerevisiae deletion strains, locus YPL051W, strain arl3, stronger effect = lower value 1 | S. cerevisiae deletion strains, locus YPL055C, strain LGE1, stronger effect = lower value 1.03 | S. cerevisiae deletion strains, locus YPL078C, strain atp4, stronger effect = lower value 1.02 | S. cerevisiae deletion strains, locus YPL106C, strain sse1, stronger effect = lower value 1.06 | S. cerevisiae deletion strains, locus YPL240C, strain hsp82, stronger effect = lower value 0.973 | S. cerevisiae deletion strains, locus YPL241C, strain CIN2, stronger effect = lower value 0.986 | S. cerevisiae deletion strains, locus YPR119W, strain clb2, stronger effect = lower value 1 | S. cerevisiae deletion strains, locus YPR141C, strain kar3, stronger effect = lower value 1 | S. cerevisiae deletion strains, locus YPR163C, strain tif3, stronger effect = lower value 1.01 | S. cerevisiae deletion strains, locus YPR167C, strain met16, stronger effect = lower value 1.01 | S. cerevisiae deletion strains, strain wtn01, stronger effect = lower value 1 | S. cerevisiae strains, strain wild type, stronger effect = lower value 0.993
